Results from PubChem BioAssay (NCATS).
Records with an inconclusive call do not appear. Activity calls are given as the source filed them. The call rests on the fitted dose curve; in most records, active means well fitted curve in the direction sought with a large enough effect; inconclusive means small, poorly fitted or top-dose-only effect, or another doubt; inactive means no such curve, though single readings can be large; an effect the other way counts as inactive or inconclusive.

Assay: qHTS of pediatric cancer cell lines to identify multiple opportunities for drug repurposing: Confirmatory screen for Rh41 cells (AID 1347123);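 further: 48 h compound exposure; nearly all actives have a fitted effect of over 60% in size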;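 on activity change, negative = cytotoxic: plate controls were DMSO for no effect and bortezomib for full effect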
Details: Rh41 rhabdomyosarcoma cells, viability/cytotoxicity qHTS; series mostly up to 45.9 µM; activity change, negative = cytotoxic: at the top concentration
Method in brief: (§1)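 Viability after 48 h compound treatment at 37C, 500-1,000 cells/well, read as ATP luminescence with CellTiter-Glo. Primary screens used 11-point (MIPE, 0.78 nM-46 µM) or 8-point (NPC, 0.59 nM-46 µM) final concentrations; follow-up screens used 11-point dilutions.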
Potency means the concentration at half of the fitted maximal effect.

| SMILES | activity change, negative = cytotoxic | Potency |
| --- | --- | --- |
| COc1ccc(-c2ccc3cc(C(=O)O)ccc3c2)cc1C12CC3CC(CC(C3)C1)C2 | -93.9% (inactive) |  |
| CC(C)NCC(O)c1ccc(NS(C)(=O)=O)cc1 (stereo unspecified) | 0% (inactive) |  |
| COC(=O)Nc1nc2ccc(Sc3ccccc3)cc2[nH]1 |  | 1.17 µM (active) |
| COc1cc2c(Nc3ccc(Br)cc3F)ncnc2cc1OCC1CCN(C)CC1 |  | 16.5 µM (active) |
| CC(C)(C)C(=O)OCOP(=O)(COCCn1cnc2c(N)ncnc21)OCOC(=O)C(C)(C)C |  | 20.8 µM (active) |
| O=S(=O)(O)CCS | -3.89% (inactive) |  |
| CC(C)(C#N)c1cc(Cn2cncn2)cc(C(C)(C)C#N)c1 | -2.59% (inactive) |  |
| NC(=O)c1cccnc1 | 2.27% (inactive) |  |
| COC(=O)Nc1nc2ccc(S(=O)c3ccccc3)cc2[nH]1 (stereo unspecified) |  | 1.04 µM (active) |
| CCOC(=O)[C@H](CCc1ccccc1)N[C@H]1CS[C@H](c2cccs2)CN(CC(=O)O)C1=O | 10.9% (inactive) |  |
| COc1nc(N)nc2c1ncn2[C@@H]1O[C@H](CO)[C@@H](O)[C@@H]1O |  | 16.5 µM (active) |
| CC(C(=O)O)c1ccc2c(c1)CC(=O)c1ccccc1S2 (stereo unspecified) | -2.66% (inactive) |  |
| C[C@@H]1C[C@H]2[C@@H]3CCC4=CC(=O)C=C[C@]4(C)[C@@]3(Cl)[C@@H](O)C[C@]2(C)[C@@]1(OC(=O)c1ccco1)C(=O)CCl |  | 1.04 µM (active) |
| O=NN(CCCl)C(=O)NC1CCCCC1 | -13.2% (inactive) |  |
| Nc1[nH]c(=O)ncc1F | 14.4% (inactive) |  |
| COc1ccc(C(=O)CC(=O)c2ccc(C(C)(C)C)cc2)cc1 | 25.8% (inactive) |  |

Assay: qHTS of pediatric cancer cell lines to identify multiple opportunities for drug repurposing: Confirmatory screen for RD cells (AID 1347124);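 further: cells exposed to compound for 48 h before viability readout; nearly all actives have a fitted effect of over 65% in size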; on activity change, negative = cytotoxic: on the % scale 0 is the no-effect control and ±100 the full control effect
Details: RD rhabdomyosarcoma cell viability; series mostly up to 45.9 µM; activity change, negative = cytotoxic: at the top concentration
Method in brief: as §1

| SMILES | activity change, negative = cytotoxic | Potency |
| --- | --- | --- |
| CC(C)NCC(O)c1ccc(NS(C)(=O)=O)cc1 (stereo unspecified) | 10.4% (inactive) |  |
| COC(=O)Nc1nc2ccc(Sc3ccccc3)cc2[nH]1 |  | 2.08 µM (active) |
| CCCCOc1ccc(CC(=O)NO)cc1 | -16.9% (inactive) |  |
| CC(C)(C)C(=O)OCOP(=O)(COCCn1cnc2c(N)ncnc21)OCOC(=O)C(C)(C)C | -11.5% (inactive) |  |
| CC(C)(C#N)c1cc(Cn2cncn2)cc(C(C)(C)C#N)c1 | 8.27% (inactive) |  |
| COc1cc([C@@H]2c3cc4c(cc3[C@H](O)[C@H]3COC(=O)[C@H]23)OCO4)cc(OC)c1OC |  | 0.0414 µM (active) |
| CCOC(=O)c1ccc(C#Cc2ccc3c(c2)C(C)(C)CCS3)nc1 | 8.34% (inactive) |  |
| Nc1nc(F)nc2c1ncn2[C@@H]1O[C@H](CO)[C@@H](O)[C@@H]1O |  | 1.65 µM (active) |
| Nc1nc(N)nc(-c2cc(Cl)ccc2Cl)n1 | 9.71% [at 97.2 µM] (inactive) |  |
| NC(=O)c1cccnc1 | 2.96% (inactive) |  |
| COC(=O)Nc1nc2ccc(S(=O)c3ccccc3)cc2[nH]1 (stereo unspecified) |  | 2.61 µM (active) |
| CCOC(=O)[C@H](CCc1ccccc1)N[C@H]1CS[C@H](c2cccs2)CN(CC(=O)O)C1=O | 7.75% (inactive) |  |
| COc1nc(N)nc2c1ncn2[C@@H]1O[C@H](CO)[C@@H](O)[C@@H]1O | 13.1% (inactive) |  |
| CC(C(=O)O)c1ccc2c(c1)CC(=O)c1ccccc1S2 (stereo unspecified) | -8.93% (inactive) |  |
| O=NN(CCCl)C(=O)NC1CCCCC1 | 9.91% (inactive) |  |
| Nc1[nH]c(=O)ncc1F | 8.36% (inactive) |  |
| COc1ccc(C(=O)CC(=O)c2ccc(C(C)(C)C)cc2)cc1 | 9.15% (inactive) |  |
| Cc1cccc(N(C)C(=S)Oc2ccc3ccccc3c2)c1 | 14.4% (inactive) |  |

Assay: qHTS of pediatric cancer cell lines to identify multiple opportunities for drug repurposing: Confirmatory screen for Rh18 cells (AID 1347125); further: nearly all actives have a fitted effect of over 55% in size; on activity change, negative = cytotoxic: on the % scale 0 is the no-effect control and ±100 the full control effect
Details: Rh18 rhabdomyosarcoma cells, viability; series mostly up to 45.9 µM; activity change, negative = cytotoxic: at the top concentration
Method in brief: as §1

| SMILES | activity change, negative = cytotoxic | Potency |
| --- | --- | --- |
| COc1ccc(-c2ccc3cc(C(=O)O)ccc3c2)cc1C12CC3CC(CC(C3)C1)C2 | -24.7% (inactive) |  |
| CC(C)NCC(O)c1ccc(NS(C)(=O)=O)cc1 (stereo unspecified) | 6.52% (inactive) |  |
| COc1cc2c(Nc3ccc(Br)cc3F)ncnc2cc1OCC1CCN(C)CC1 | 5.73% (inactive) |  |
| CC(C)(C)C(=O)OCOP(=O)(COCCn1cnc2c(N)ncnc21)OCOC(=O)C(C)(C)C | -12.1% (inactive) |  |
| O=S(=O)(O)CCS | -28.5% (inactive) |  |
| CC(C)(C#N)c1cc(Cn2cncn2)cc(C(C)(C)C#N)c1 | 4.22% (inactive) |  |
| COc1cc([C@@H]2c3cc4c(cc3[C@H](O)[C@H]3COC(=O)[C@H]23)OCO4)cc(OC)c1OC | -3.61% (inactive) |  |
| CCOC(=O)c1ccc(C#Cc2ccc3c(c2)C(C)(C)CCS3)nc1 | -18.4% (inactive) |  |
| Nc1nc(N)nc(-c2cc(Cl)ccc2Cl)n1 | -7.64% (inactive) |  |
| COC(=O)Nc1nc2ccc(S(=O)c3ccccc3)cc2[nH]1 (stereo unspecified) | -13% (inactive) |  |
| CCOC(=O)[C@H](CCc1ccccc1)N[C@H]1CS[C@H](c2cccs2)CN(CC(=O)O)C1=O | 5.75% (inactive) |  |
| CC(C)C[C@H](NC(=O)[C@H](CCc1ccccc1)NC(=O)CN1CCOCC1)C(=O)N[C@@H](Cc1ccccc1)C(=O)N[C@@H](CC(C)C)C(=O)[C@@]1(C)CO1 |  | 0.0465 µM (active) |
| CC(C(=O)O)c1ccc2c(c1)CC(=O)c1ccccc1S2 (stereo unspecified) | -16.9% (inactive) |  |
| C[C@@H]1C[C@H]2[C@@H]3CCC4=CC(=O)C=C[C@]4(C)[C@@]3(Cl)[C@@H](O)C[C@]2(C)[C@@]1(OC(=O)c1ccco1)C(=O)CCl |  | 20.8 µM (active) |
| O=NN(CCCl)C(=O)NC1CCCCC1 | -3.73% (inactive) |  |
| Nc1[nH]c(=O)ncc1F | 2.3% (inactive) |  |
| COc1ccc(C(=O)CC(=O)c2ccc(C(C)(C)C)cc2)cc1 | -0.509% (inactive) |  |
| Cc1cccc(N(C)C(=S)Oc2ccc3ccccc3c2)c1 | -14.2% (inactive) |  |

Assay: qHTS of pediatric cancer cell lines to identify multiple opportunities for drug repurposing: Confirmatory screen for Rh30 cells (AID 1347126); further: nearly all actives have a fitted effect of over 55% in size; on activity change, negative = cytotoxic: on the % scale 0 is the no-effect control and ±100 the full control effect
Details: Rh30 rhabdomyosarcoma cell viability; series mostly up to 45.9 µM; activity change, negative = cytotoxic: at the top concentration
Method in brief: as §1

| SMILES | activity change, negative = cytotoxic | Potency |
| --- | --- | --- |
| COC(=O)Nc1nc2ccc(Sc3ccccc3)cc2[nH]1 | -29.5% (inactive) |  |
| O=S(=O)(O)CCS | -1.02% (inactive) |  |
| CC(C)(C#N)c1cc(Cn2cncn2)cc(C(C)(C)C#N)c1 | 6.12% (inactive) |  |
| COc1cc([C@@H]2c3cc4c(cc3[C@H](O)[C@H]3COC(=O)[C@H]23)OCO4)cc(OC)c1OC | 3.96% (inactive) |  |
| Nc1nc(N)nc(-c2cc(Cl)ccc2Cl)n1 | 28.8% [at 97.2 µM] (inactive) |  |
| NC(=O)c1cccnc1 | 12.4% (inactive) |  |
| COC(=O)Nc1nc2ccc(S(=O)c3ccccc3)cc2[nH]1 (stereo unspecified) | -26.2% (inactive) |  |
| CCOC(=O)[C@H](CCc1ccccc1)N[C@H]1CS[C@H](c2cccs2)CN(CC(=O)O)C1=O | 0% (inactive) |  |
| CC(C)C[C@H](NC(=O)[C@H](CCc1ccccc1)NC(=O)CN1CCOCC1)C(=O)N[C@@H](Cc1ccccc1)C(=O)N[C@@H](CC(C)C)C(=O)[C@@]1(C)CO1 |  | 0.117 µM (active) |
| CC(C(=O)O)c1ccc2c(c1)CC(=O)c1ccccc1S2 (stereo unspecified) | -2.73% (inactive) |  |
| O=NN(CCCl)C(=O)NC1CCCCC1 | -4.3% (inactive) |  |
| Nc1[nH]c(=O)ncc1F | -12.2% (inactive) |  |
| COc1ccc(C(=O)CC(=O)c2ccc(C(C)(C)C)cc2)cc1 | 20% (inactive) |  |
| Cc1cccc(N(C)C(=S)Oc2ccc3ccccc3c2)c1 | 6.11% (inactive) |  |
